Screening data from PubChem.
SKKanGAS inh = S. pyogenes SKKanGAS growth inhibitors in kanamycin, primary screen, streptokinase expression inhibitor project, SKKanGAS strain, BacTiter-Glo luminescence. 6 h. inhibition, % at 7.5 µM. 300,000 tested, 1.3% active. AID 1662, 2009;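 active = mean replicate score, as percent of positive control median, at least 50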;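 also: strain carries kanamycin resistance gene driven by streptokinase promoter and grows in 40 µg/ml kanamycin; loss of luminescence reflects streptokinase promoter inhibition or plain growth inhibition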
tim10-1 inh = growth inhibitors of tim10-1 mutant yeast, primary screen, luminescence, uHTS | S. cerevisiae tim10-1 ts strain growth, BacTiter-Glo, 24 h | inhibition, % at 20 µM | 330,000 tested, 2.2% active;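 active = inhibition of at least 40%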;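 also: mutant grown at 25 °C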
NLRP3 yeast inh = NALP3 inflammasome inhibitors in reconstituted yeast, primary screen, luminescence, uHTS. Yeast reconstituted NLRP3/ASC/caspase-1, beta-gal luminescence, 24 h. inhibition, % at 10 µM. 330,000 tested, 0.39% active. AID 2825, 2010;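 active = inhibition of 50% or more; inactive = inhibition below 50%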
TIM10 inh = growth inhibitors of isogenic TIM10 control yeast, primary screen, counter-screen for tim10-1 yeast inhibitor project, luminescence, uHTS; S. cerevisiae TIM10 strain growth, BacTiter-Glo luminescence, 24 h; inhibition, % at 10 µM; 330,000 tested, 1.4% active;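 active = inhibition of 40% or more at the single tested concentration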;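 also: wild-type TIM10 isogenic control strain grown at permissive 25 °C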
tim23-1 inh = growth inhibitors of tim23-1 mutant yeast, primary screen, luminescence, uHTS | S. cerevisiae tim23-1 growth, BacTiter-Glo luminescence, 24 h | inhibition, % at 20 µM | 330,000 tested, 1.3% active;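 active = growth inhibition of the mutant yeast at or above 50%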;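 also: temperature-sensitive mutant grown at 25 °C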
NALP1 inh = NALP1 inflammasome inhibitors in reconstituted yeast, colorimetric, S. cerevisiae, triplicate retest. AID 2071, 2009. inhibition, % at 10 µM. 280,000 tested, 0.61% active. S. cerevisiae NALP1/ASC/caspase-1 growth, X-gal OD620, 72 h; in the data active = inhibition mostly above about 24%, no sharp cut-off; inactive = mostly below about 32%
tim10 confirm = growth inhibitors of wild-type TIM10 yeast, confirmation, counter-screen for tim10-1 synthetic lethality project, single concentration, luminescence, S. cerevisiae. shares compounds with TIM10 inh. S. cerevisiae tim10 strain growth, BacTiter-Glo luminescence, 24 h. inhibition, % at 10 µM. 4,600 tested, 63% active. AID 463215, 2010;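 active = inhibition of yeast growth at or above a set limit in either of two replicates at 10 µM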; also: this counterscreen used the strain with wild-type TIM10
Hits are given with their value; n = inactive; x = no result shown. An excerpt weighted towards active compounds, which were near 4.9% of everything screened.

SMILES | SKKanGAS inh | tim10-1 inh | NLRP3 yeast inh | TIM10 inh | tim23-1 inh | NALP1 inh | tim10 confirm
CCC(=O)NC(=S)Nc1cccc(Cl)c1N1CCCCC1 | n | n | n | 47.4 | n | n | 38.2
CCc1ccc(C(=O)NNc2ccc(Cl)cc2)cc1 | n | n | n | 53 | n | n | 53
COc1ccc(CCNC(=O)c2cc(COc3c(C)cccc3C)on2)c(OC)c1 | n | n | n | n | n | n | x
Cc1cccc(/C(N)=N/OC(=O)c2ccncc2)c1 | n | n | n | n | n | n | x
COc1ccc(C(=O)Nc2ccc(OCC(F)(F)C(F)F)c(C(F)(F)F)c2)cc1OC | n | n | n | 45 | n | n | n
Cc1cc(Oc2nnnn2-c2ccccc2)ccc1Cl | n | n | n | 40 | n | n | 30
CCn1cc(C(=O)Nc2ccc(Cl)cc2Cl)cn1 | n | n | n | n | n | x | x
Cc1ccc(NC(=O)CN(C)C(=O)COc2c(Cl)cc(Cl)c3ccc(C)nc23)cc1 | n | n | n | 40 | n | n | n
CCOc1cc(N2CCOCC2)c(OCC)cc1NC(=O)c1oc2ccccc2c1C | n | n | n | n | n | n | x
CN1c2ccsc2/C(=N/NC(=O)c2c(F)cccc2F)CS1(=O)=O | n | n | n | n | n | n | x
COc1ccc(-c2cc(C3CCN(c4cc(Cl)nc(N)n4)CC3)[nH]n2)cc1 | n | n | n | 43 | n | n | n
CC1CC(=O)Nc2ccccc2N1C(=O)CSc1nnnn1C (configuration not stated) | x | n | n | n | n | x | x
COc1ccc(-c2cc3nc(-c4ccccc4)cc(N4CCCC(O)C4)n3n2)cc1 (configuration not stated) | 54 | n | n | 42 | n | n | 34
COc1cc(C(=O)Nc2ccccc2N2CCOCC2)ccc1OCC(=O)N1CCOCC1 | n | n | n | n | n | x | x
COc1ccccc1CNC(=O)C(Cc1ccccc1)NC(=O)c1ccccc1 (configuration not stated) | x | n | n | n | n | x | x
CC(C)N(Cc1nc(-c2ccccc2)no1)C(=O)C(Cl)(Cl)Cl | n | n | n | 41 | n | n | n
O=C(COc1ccc(Cl)cc1)N1CCN(c2ccc([N+](=O)[O-])c(N3CCCCC3)c2)CC1 | n | n | n | 42 | n | n | n
CN(Cc1ccccc1)S(=O)(=O)c1ccc2c(c1)n(C)c(=O)c(=O)n2C | n | n | n | n | n | n | x
CCOC(=O)c1ccc(NC(=O)c2c(N)n(Cc3ccccc3)c(=O)[nH]c2=O)cc1 | n | n | n | 98 | n | x | n
CCOC(=O)c1ccc(NS(=O)(=O)c2ccc3oc(=O)[nH]c3c2)cc1 | n | n | n | n | n | n | x
Cc1ccc(C2CC(C(F)(F)F)n3ncc(C(=O)NCc4ccco4)c3N2)cc1 (configuration not stated) | n | n | n | 47 | n | n | 32
CCCNC(=S)Nc1cccc(C(F)(F)F)c1 | n | n | n | n | n | n | x
COc1cccc(-c2cc(=O)c3cc(NC(=O)c4ccc(N(C)C)cc4)ccc3[nH]2)c1 | n | n | n | 66.6 | n | n | n
Cc1ccc(C(=O)c2oc3ccccc3c2N)cc1 | n | n | n | 47 | n | n | n
CCOc1cc(C=O)c(Br)cc1OC1CCCC1 | n | n | n | 40 | n | n | n
SMILES | SKKanGAS inh | tim10-1 inh | NLRP3 yeast inh | TIM10 inh | tim23-1 inh | NALP1 inh | tim10 confirm
S=c1[nH]nc(-c2ccc(Cl)cc2Cl)n1Cc1ccccc1 | n | n | n | 56 | n | n | n
C[C@@H](NC(=O)C1(c2ccccc2)CCN(C(=O)OC(C)(C)C)CC1)C(=O)N[C@@H](C(=O)O)c1ccccc1 | n | n | n | n | n | n | x
Cc1ccc(C(=O)NC(=S)N2CCN(C)CC2)cc1Br | n | n | n | n | n | n | x
O=C(NCc1ccncc1)c1cccc(S(=O)(=O)NCc2ccccc2)c1 | n | n | n | n | n | n | x
Cc1ccc(Oc2ccc(-c3nc(N)nc(N)n3)cc2)cc1 | x | n | n | 44.5 | n | n | n
CSc1c(SCc2ccccc2)cnn(-c2ccccc2)c1=O | n | n | n | n | n | n | x
Cc1ccc(N(CC(=O)Nc2ccc(F)c(Cl)c2)S(=O)(=O)c2c(C)noc2C)cc1 | n | n | n | 64 | n | n | 61
Cn1nccc1C(=O)NC1CCCc2c1cnn2-c1ccc(C(C)(C)C)cc1 (configuration not stated) | n | n | n | n | n | n | x
CCn1c(-c2cc(-c3ccccc3)sc2N)n[nH]c1=S | n | n | n | 45 | n | n | 43
O=C(c1ccc(F)cc1)C1CCN(C(=S)Nc2ccccc2Cl)CC1 | n | n | n | n | n | n | x
CC(=O)Nc1cccc(Oc2nc(-c3ccccn3)nc3ccccc23)c1 | n | n | n | 45 | n | n | 33
C=CCNC(=O)C12CCC(C)(C(=O)[C@H]1Br)C2(C)C (some centres not stated) | n | n | n | 42 | n | n | n
CCc1ccc(C(=O)NNc2cc(Cl)cc(Cl)c2)cc1 | n | n | n | n | n | n | x
C#CCSc1nnnn1-c1cccc(Cl)c1 | n | n | n | 49 | n | n | n
O=C(c1cc2sccc2n1Cc1ccc(F)cc1)N1CCN(c2nc3ccccc3s2)CC1 | n | n | n | 43 | n | n | n
O=C(Cn1cc(/C=C\[N+](=O)[O-])c2ccccc21)Nc1ccccc1 | n | n | n | 43 | n | x | 55
CCCCOc1ccc(C(=O)NCC(=O)NCC(c2ccc(F)cc2)N2CCOCC2)cc1 (configuration not stated) | n | n | n | n | n | x | x
CC(C)(C)C(=O)O/N=C1/C(=O)N(c2ccccc2)c2ccccc21 | n | n | n | 52 | n | n | 61
Cc1nn2c(-c3ccco3)nnc2c2ccccc12 | n | n | n | 62 | n | x | 48
O=C(NN1C(=O)c2cc(Br)ccc2NC1c1ccccc1Cl)c1ccncc1 (configuration not stated) | n | n | n | n | n | n | x
Cc1ccc(CN2CCN(/N=C\C(Br)=C\c3ccccc3)CC2)cc1 | n | n | n | 44 | n | n | n
CCc1nnc(NS(=O)(=O)c2ccc(NC(=O)c3cc(Cl)ccc3[N+](=O)[O-])cc2)s1 | n | n | n | n | n | n | x
CCCCN1C(=O)/C(=C(/C#N)C(=O)N2CCCC2)c2ccccc21 | n | n | n | n | n | x | x
CC(=O)c1ccc2noc(-c3ccccc3)c2c1 | n | n | n | n | n | n | x
